This is a sample that favours compounds with a hit; in the whole collection about 7.4% have one here.
FLuc modulator: qHTS profiling assay for firefly luciferase inhibitor/activator using purifed enzyme and Km concentrations of substrates (counterscreen for miR-21 project); Luciferin 4-monooxygenase (Photinus pyralis), P08659; Potency, µM (doses to about 57.5 µM), inactives show top-dose activity change, negative = inhibition, hits mostly inhibitors; 360,000 compounds, 6.9% hits; purified FLuc, Km substrates, luminescence inhibition; AID 588342, 2011;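 further: plate controls were vehicle for no effect and reference inhibitor for full effect; nearly all actives have a fitted effect of over 55% in size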
Target sequence (P08659 whole entry, looked up): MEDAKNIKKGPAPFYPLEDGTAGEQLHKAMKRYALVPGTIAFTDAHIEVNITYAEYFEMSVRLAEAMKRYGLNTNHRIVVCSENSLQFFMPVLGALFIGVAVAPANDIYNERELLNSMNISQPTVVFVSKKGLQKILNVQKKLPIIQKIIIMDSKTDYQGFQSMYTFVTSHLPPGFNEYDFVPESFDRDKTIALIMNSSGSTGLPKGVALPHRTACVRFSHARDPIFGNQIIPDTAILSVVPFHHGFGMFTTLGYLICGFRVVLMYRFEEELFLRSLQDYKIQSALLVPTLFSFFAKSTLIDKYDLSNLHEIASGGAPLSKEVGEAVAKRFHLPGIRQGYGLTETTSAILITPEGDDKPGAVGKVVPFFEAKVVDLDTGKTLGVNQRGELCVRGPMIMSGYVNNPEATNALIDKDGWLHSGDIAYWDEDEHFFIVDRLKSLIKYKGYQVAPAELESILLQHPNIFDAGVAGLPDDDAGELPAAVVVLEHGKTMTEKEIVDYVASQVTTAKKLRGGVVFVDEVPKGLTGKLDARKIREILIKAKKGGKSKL
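Purified P. pyralis luciferase, 10 nM final, with Km-level 10 uM D-luciferin and 10 uM ATP in 50 mM Tris acetate pH 7.5, 10 mM Mg acetate, 0.01% Tween-20, 0.05% BSA; 6-point qHTS titration about 60 µM downward; luminescence read.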
Rab9 prom act: qHTS Assay for Rab9 Promoter Activators | Huh7 Rab9 promoter-luciferase reporter, luminescence, 24 h | Potency, µM (series often up to 9.22 µM), for the others: at the top dose activation, negative = inhibition, usual class: activators | 320,000 compounds, 2.8% hits | AID 485297, 2010; further: % of control where 0% means no effect; nearly all actives have a fitted effect of over 60% in size
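Cells were plated at 1500 per well in reduced-serum medium with 10% FBS and left 2 h. Compound in DMSO was then added for 24 h at 37 °C. Reporter signal was read by luminescence after 10 min with luciferase detection reagent.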
NPC1 prom act: qHTS Assay for NPC1 Promoter Activators. 320,000 compounds, 2.4% hits. Huh7 NPC1 promoter luciferase reporter, 24 h. Potency, µM (series often up to 9.22 µM), inactives show at the highest dose activation, usual class: activators; further: % of control where 0% means no effect; nearly all actives have a fitted effect of over 60% in size
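NPC1 promoter–luciferase Huh7 cells; 24 h compound; luminescence.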
ELG1 genotoxic: qHTS screen for small molecules that induce genotoxicity in human embryonic kidney (HEK293T) cells expressing luciferase-tagged ELG1; 330,000 compounds, 1.3% hits; HEK293T ELG1-luciferase reporter, luminescence, 16 h; AID 504466, 2011; Potency, µM (series often up to 46 µM), for inactives: at the top dose activity change, positive = activation, actives largely listed as activators; further: % of control where 0% means no effect; nearly all actives have a fitted effect of over 60% in size
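Screening used a luciferase reporter fused to human ELG1 in HEK293T cells. Luminescence was read on a CCD plate imager after 16 hr exposure and 30 min ONE-Glo incubation.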
KinaseGlo FLuc: Counterscreen for Luciferase (Kinase-Glo TM) Inhibition; Kinase-Glo luciferase, ATP luminescence, 8 min; Potency, µM (titrated, usually from 38.3 µM), inactives show at the top dose activity change, negative = inhibition, actives largely listed as inhibitors; Luciferin 4-monooxygenase (Photuris pensylvanica), Q27757; AID 1379, 2008; 200,000 compounds, 0.28% hits; further: on the % scale 0 is the no-effect control and ±100 the full control effect; nearly all actives have a fitted effect of over 60% in size
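Light output from Kinase-Glo luciferase with luciferin and 10 uM ATP in 50 mM imidazole pH 7.2, KCl, MgCl2, Tween 20, BSA; compound pin-delivered, 8-min ambient incubation, then luminescence read.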
SMN2 splice up: qHTS Assay for Enhancers of SMN2 Splice Variant Expression; HEK293 SMN2-luciferase splicing reporter, luminescence, 30-36 h; Potency, µM (doses to about 46.1 µM), inactives show at the top dose activity change, positive = activation, actives largely listed as activators; 210,000 compounds, 2.8% hits; AID 1458, 2008; further: % of control where 0% means no effect; nearly all actives have a fitted effect of over 55% in size
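HEK293 cells carry an SMN2 minigene-luciferase reporter in which exon 7 inclusion puts luciferase in frame. Cells were seeded at 2000 cells/well, attached for 10-12 hours, then exposed to compounds for 30-36 hours at 37C before ONE-Glo luminescence.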
* = called active by the depositor. The call rests on the fitted dose curve; in most records, active means well fitted curve in the direction sought with a large enough effect; inconclusive means small, poorly fitted or top-dose-only effect, or another doubt; inactive means no such curve, though single readings can be large; an effect the other way counts as inactive or inconclusive. Potency means the concentration at half of the fitted maximal effect.

CC(=O)c1nn(-c2ccc(OC(F)(F)F)cc2)nc1Nc1ccc(Cl)cc1 was read as FLuc modulator -8.2% and SMN2 splice up 5.4%.
O=C(NCc1ccc(Cl)cc1)C(=O)c1cn(CC(=O)N2CCOCC2)c2ccccc12 was read as FLuc modulator -16.8%, Rab9 prom act -1.7%, NPC1 prom act -2.6% and ELG1 genotoxic 5.7%.
O=C(CSc1ccc(-c2ccco2)nn1)Nc1ccc(F)cc1F was read as FLuc modulator inconclusive, Rab9 prom act 0.7%, NPC1 prom act 7.2% and ELG1 genotoxic -13.3%.
`CC(C)(O)C#Cc1ccc(CNC[C@H]2O[C@@H](n3cnc4c(N)ncnc43)[C@H](O)[C@@H]2O)s1` gave ELG1 genotoxic 3.2%.
O=C(NCc1ccc(Cl)cc1)c1ccc(NC(=O)N2CC3CCCN3c3ccccc32)cc1 (configuration not stated) was read as FLuc modulator -13.2% and SMN2 splice up -12.5%.
Screening CNC(=S)Nc1ccc(C23CC4CC(CC(C4)C2)C3)cc1 returned FLuc modulator inconclusive, Rab9 prom act 11.5%, NPC1 prom act -0.4% and ELG1 genotoxic -0.7%.
Screening Brc1ccc(-c2csc(/N=C/N3CCCC3)n2)cc1 returned FLuc modulator 15.1µM*, Rab9 prom act inconclusive, NPC1 prom act 26.5%, ELG1 genotoxic inconclusive, KinaseGlo FLuc -1.7% and SMN2 splice up -43.1%.
O=C(Nc1nccs1)c1ccc(COc2ccccc2)o1 was read as FLuc modulator inconclusive, Rab9 prom act 4.47µM*, NPC1 prom act 2.51µM* and ELG1 genotoxic inconclusive.
For O=C(Nc1cccc(-c2nc3cccnc3s2)c1)c1ccco1 the results were FLuc modulator 10.7µM*, Rab9 prom act 8.3%, NPC1 prom act 16.1%, ELG1 genotoxic 1.4%, KinaseGlo FLuc -1.6% and SMN2 splice up -0.8%.
`CCOc1ccc(C(=O)Nc2ccccc2C(=O)O)cc1` gave FLuc modulator 0.953µM*, Rab9 prom act 1µM*, NPC1 prom act 0.631µM*, ELG1 genotoxic inconclusive, KinaseGlo FLuc -12.9% and SMN2 splice up 8.91µM*.
Screening CC(=O)c1csc(Nc2ccccc2Cl)n1 returned FLuc modulator 19µM*, Rab9 prom act 2.82µM*, NPC1 prom act 3.16µM* and ELG1 genotoxic inconclusive.
Screening Cc1ccc(NC(=O)Nc2ccc3nc(N4CCN(C)CC4)cc(C)c3c2)cc1F returned FLuc modulator -1.6%.
Screening O=C(CCN1CCc2ccccc2C1)c1ccc2c(c1)OCCO2 returned FLuc modulator inconclusive, Rab9 prom act 1.9%, NPC1 prom act 11.7%, ELG1 genotoxic -1.3%, KinaseGlo FLuc -5.4% and SMN2 splice up -5.3%.
O=C(CCC(=O)c1cccs1)OCC(=O)c1ccccc1F was read as FLuc modulator 19µM*, Rab9 prom act 8.7%, NPC1 prom act 4.5% and ELG1 genotoxic 3.2%.
CS(=O)(=O)c1ccc2nc(NC(=O)C3COc4ccccc4O3)sc2c1 (configuration not stated) was read as FLuc modulator 10.7µM*, Rab9 prom act 21.9%, NPC1 prom act 25.6% and ELG1 genotoxic 6.0%.
`CC(C)(C)c1ccc(SCCc2cccnc2)cc1` gave FLuc modulator 5.36µM*, Rab9 prom act 3.55µM*, NPC1 prom act 2µM* and ELG1 genotoxic inconclusive.
For COc1ccc(NC(=O)Nc2nnc(-c3ccco3)s2)cc1 the results were FLuc modulator inconclusive, Rab9 prom act 1.26µM*, NPC1 prom act 0.891µM* and ELG1 genotoxic inconclusive.
Cn1ccnc1CN1CCCCC1C(=O)Nc1ccc(Oc2cccnc2)cc1 (configuration not stated) was read as FLuc modulator 1.2%, Rab9 prom act -6.3%, NPC1 prom act -25.2% and ELG1 genotoxic 9.9%.
`O=C(Nc1ccc(N2CCOCC2)cc1)c1ccc(Br)o1` gave FLuc modulator 4.26µM*, Rab9 prom act 0.282µM*, NPC1 prom act 0.447µM* and ELG1 genotoxic inconclusive.
`CN(Cc1nccn1C)C(=O)c1ccc2nc(Cc3ccccc3F)oc2c1` gave FLuc modulator 13.5µM*, Rab9 prom act inconclusive, NPC1 prom act 14.6% and ELG1 genotoxic inconclusive.
Screening Cc1ccsc1/C=C/C(=O)O returned FLuc modulator 0.5%, Rab9 prom act 1.1%, NPC1 prom act -2.2%, ELG1 genotoxic 0.7%, KinaseGlo FLuc 2.9% and SMN2 splice up 16.0%.
For Cc1ccc(-c2ccc(OCC(=O)N3CCOCC3)cc2)cc1 the results were FLuc modulator 19µM*, Rab9 prom act 17.9%, NPC1 prom act 16.0%, ELG1 genotoxic inconclusive, KinaseGlo FLuc -3.9% and SMN2 splice up -2.4%.
For O=C(O)c1cc(N/N=C/C(Cl)=C/c2ccccc2)ccc1Cl the results were FLuc modulator 0.107µM*, Rab9 prom act inconclusive, NPC1 prom act inconclusive, ELG1 genotoxic inconclusive, KinaseGlo FLuc -2.6% and SMN2 splice up 0.891µM*.
Screening CC(C)Oc1ccc(/C=C/C(=O)NCC2COc3ccccc3O2)cc1 (configuration not stated) returned FLuc modulator 15.1µM*, Rab9 prom act -4.7%, NPC1 prom act 2.9% and ELG1 genotoxic -3.6%.
For O=C(Nc1cccc(NC(=O)c2cccs2)c1)c1ccc(Br)cc1 the results were FLuc modulator inconclusive, Rab9 prom act 3.0%, NPC1 prom act -9.2% and ELG1 genotoxic -7.4%.
`O=C(CSc1nc2ccccc2o1)c1ccccc1` gave FLuc modulator 10.7µM*, Rab9 prom act inconclusive, NPC1 prom act inconclusive, ELG1 genotoxic 11.1%, KinaseGlo FLuc -3.8% and SMN2 splice up 17.2%.
Screening Cc1cc(C)nc(NC(=O)Nc2ccc3c(c2)OCO3)c1 returned FLuc modulator inconclusive, Rab9 prom act 0.562µM*, NPC1 prom act 0.708µM*, ELG1 genotoxic inconclusive, KinaseGlo FLuc -1.9% and SMN2 splice up 2.51µM*.

From PubChem BioAssay
